# Laboratory results reported in PubChem BioAssay (NCATS).
# Inconclusive results are not listed. Calls of active or inactive are those of the source. Calls follow the shape of the dose curve; as a rule, active = well fitted cell-killing curve with a large enough effect; inconclusive = small, poorly fitted or top-dose-only effect; inactive = flat fitted curve, though single readings scatter.
# Test: Cell Viability - Renal Proximal Tubule (AID 545); also: nearly all actives have a fitted effect of over 40% in size
# Settings: renal proximal tubule cells viability, primary cells of rat origin; series mostly up to 91.7 µM
# From the text: NIH Chemical Genomics Center [NCGC]
# NIH Molecular Libraries Screening Centers Network [MLSCN]
# National Institutes of Environmental Health Sciences [NIEHS]
# National Toxicology Program [NTP]
# We have developed a 1536-well cell-based assay for quantitative high throughput screening (qHTS) against a number of cell lines to determine in vitro cytotoxicity of small molecules. This particular assay uses the renal proximal tubule cells which are derived from normal kidney cells freshly isolated from rat.
# NCGC Assay Protocol Summary:
# The CellTiter-Glo luminescent cell viability assay (Promega) is a homogeneous method to measure the number of viable cells in culture. The end point readout of this assay is based on quantitation of intracellular ATP, an indicator of metabolic activity, using the luciferase reaction. Luciferase catalyzes the oxidation of beetle Luciferin to oxyluciferin and light in the presence of ATP. The luminescent signal is proportional to amount of ATP present.
# Using the CellTiter-Glo luminescent cell viability assay, the amount of cellular ATP was measured in the renal proximal tubule cells with complete culture medium following compound treatment for 40 hours. The assay was performed in opaque white Kalypsys 1536-well plates. In the screen, tamoxifen and doxorubicin were used as positive controls. Library compounds were measured for their ability to cause acute toxicity in the cell line, as reflected by a decrease in intracellular ATP levels, in a concentration-dependent manner. […] AC50 values were determined from concentration-response data modeled with the standard Hill equation.
# qHTS protocol for CellTiter Glo renal proximal tubule cell assay
# [Step] [Parameter] [Value] [Description]
# 1. Reagent; 5 uL; 1000 renal proximal tubule cells/well
# 2. Time; 5 hr; 37 °C incubation
# 4. Controls; 23 nL; Tamoxifen 0.34 uM to 100 uM & Doxorubicin 0.02 nM to 100 uM
# 5. Time; 40 hr; 37 °C incubation
# 6. Reagent; 5 uL; CellTiter Glo reagent
# 7. Time; 20 min; Room Temperature
# 8. Detection; Luminescence; Viewlux plate reader
# Keywords: cell viability, cytotoxicity, renal proximal tubule cells, luminescence, NTPHTS, NTPHTS_NCGC, NIEHS, EPA, DSSTox, MLSMR, MLSCN, NIH Roadmap, qHTS, NCGC
row,Compound,outcome
1,CCOc1ccccc1C(N)=O,inactive
2,COc1ccc(C(=O)c2ccccc2)c(O)c1,inactive
3,NC(=O)c1ccccc1O,inactive
4,NCCNc1cccc2ccccc12,inactive
5,OC[C@H]1O[C@@H]2O[C@H]3[C@H](O)[C@@H](O)[C@@H](O[C@H]4[C@H](O)[C@@H](O)[C@@H](O[C@H]5[C@H](O)[C@@H](O)[C@@H](O[C@H]6[C@H](O)[C@@H](O)[C@@H](O[C@H]7[C@H](O)[C@@H](O)[C@@H](O[C@H]8[C@H](O)[C@@H](O)[C@@H](O[C@H]1[C@H](O)[C@H]2O)O[C@@H]8CO)O[C@@H]7CO)O[C@@H]6CO)O[C@@H]5CO)O[C@@H]4CO)O[C@@H]3CO,inactive
6,CCOc1ccc(NC(C)=O)cc1,inactive
7,C=C[C@H]1CN2CC[C@H]1C[C@@H]2[C@@H](O)c1ccnc2ccc(OC)cc12,inactive
8,C/C=C/c1ccc(O)c(OC)c1,inactive
9,O=C(O)c1ccc(S(=O)(=O)N(Cl)Cl)cc1,inactive
10,CCCCC(CC)COC(=O)c1ccc(N(C)C)cc1 (configuration not stated),inactive
11,CCCN(CCC)S(=O)(=O)c1ccc(C(=O)O)cc1,inactive
12,COc1ccc(C(Cl)=C(c2ccc(OC)cc2)c2ccc(OC)cc2)cc1,inactive
